The source made the active and inactive calls. The calls were made as follows: active = hit-call score of the fitted dose curve at least 0.9, where 1 is the maximum; inactive = score below 0.9.
These compounds were tested on Vascular cell adhesion molecule 1 (VCAM1), VCAM1 (gene 7412) (assay: BSK_IMphg_VCAM1: BioMAP Diversity Plus: IMphg Assay for Vascular cell adhesion molecule 1 (VCAM1) Biomarker Activity (AID 2284286)). Settings: primary human endothelial cells with macrophages.
Method: BSK_IMphg is a cell-based, multiplexed-readout assay that uses venular endothelial cells and macrophages, a human vascular primary cell, with measurements taken at 24 hours after chemical dosing in a microplate: 96-well plate.BSK_IMphg_VCAM1 is an assay component measured in the BSK_IMphg assay. It measures VCAM-1 antibody related to regulation of gene expression using ELISA technology.Data from the assay component BSK_IMphg_VCAM1 was analyzed at the endpoint, BSK_IMphg_VCAM1, in the positive analysis fitting direction relative to DMSO as the negative control and baseline of activity. Using a type of binding reporter, gain or loss-of-signal activity can be used to understand protein changes. To generalize the intended target to other relatable targets, this assay endpoint is annotated to the 'cell adhesion molecules' intended target family, where the subfamily is 'Immunoglobulin CAM'.
The levels of cell surface (or secreted, indicated by the prefix "s") biomarker endpoints were measured by ELISA. Overt cytotoxicity to cells in confluent adherent cultures (all systems other than the BT system) was assessed by measuring total protein levels using sulforhodamine B (SRB) staining in parallel cultures at the time of biomarker measurements, indicated as SRB endpoints. For proliferation assays for adherent cell types, individual cell types are cultured at sub-confluence and relative cell numbers quantified by SRB staining at time points optimized for each system (48 h: 3C and CASM3C systems; 72 h: BT and HDF3CGF systems; 96 h: SAg system). SRB was performed by staining cells with 0.1% SRB after fixation with 10% TCA and reading wells at 560 nm.Viability and proliferation of PBMC (T cells) was quantified by Alamar Blue reduction for the SAg and BT systems. For PBMC viability (referred to as PBMC Cytotoxicity within the assay endpoint names), cells were plated (75,000/well in a 96-well plate) and then chemical samples added for 1 h before addition of activators, SEB and TSST-1 (20 ng/mL final concentration each). Cells were incubated for 90 h. Then, Alamar Blue (20 uL/well) (Invitrogen, Cat DAL1100) was added for 6 h, and the plates were read with a fluorescence microplate reader at 546/580 nm (excitation/emission). For PBMC proliferation, cells were plated and activated as above but incubated for only 16 h prior to addition of Alamar Blue. Plates were read after 6 h.

**Q.** How did the outcome turn out when `FC(F)=C(F)C(F)(F)C(F)(F)C(F)(F)C(F)(F)C(F)(F)C(F)(F)F` was run?
**A.** Its outcome is “inactive”.

**Q.** `O=C(Cl)C(F)(F)C(F)(F)C(F)(F)C(=O)Cl` was tested. Which outcome did it give?
**A.** The outcome was “inactive”.

**Q.** Which outcome does the source give for `C[Si](C)(C)C(F)(F)C(F)(F)C(F)(F)F` here?
**A.** The outcome was “inactive”.

**Q.** With `O=S(=O)(O)CCC(F)(F)C(F)(F)C(F)(F)C(F)(F)C(F)(F)C(F)(F)F` as the compound, how does the outcome read?
**A.** The outcome was “inactive”.

**Q.** With `NCC(F)(F)C(F)(F)C(F)(F)C(F)(F)F` as the compound, how does the outcome read?
**A.** Its outcome is “inactive”.

**Q.** How did the outcome turn out when `FC(F)(F)C(F)(F)C(F)(F)C(F)(F)C(F)(F)C(F)(F)I` was run?
**A.** Its outcome is “inactive”.

**Q.** For `FC(F)C(F)(F)COCC1CO1` (stereo not given), which outcome is on record?
**A.** The outcome was “inactive”.

**Q.** With `OC(O)(C(F)C(O)(O)C(F)(F)F)C(F)(F)F` as the compound, how does the outcome read?
**A.** Its outcome is “inactive”.

**Q.** For `FC(F)(F)COC(OCC(F)(F)F)OCC(F)(F)F`, which outcome is on record?
**A.** The outcome was “inactive”.

**Q.** With `OCCC(F)(F)C(F)(F)C(F)(F)C(F)(F)F` as the compound, how does the outcome read?
**A.** Its outcome is “inactive”.

Source: PubChem BioAssay (EPA / NIEHS)
